Source: PubChem
An excerpt weighted towards active compounds, which were near 4.7% of everything screened.
HSF1 inhib – HSF1 inhibition; NIH3T3-HGL HSE-luciferase, MG132-induced, luminescence 8 h; active compounds read low; activity change, negative = inhibition, % at 7.5 µM (by protocol); hit rate 0.77% among 300,000; AID 2098;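 active = more than half of replicate wells show activity change below -50%, luminescence cut by over half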;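 note: luciferase reports HSF-1 transcriptional activity via heat shock element; 0% = median of DMSO wells and -100% = zero luminescence signal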
TROY NFkB inh – TROY signaling inhibition | inhibition, % at 10 µM | hit rate 0.98% among 360,000 | AID 1347056 | Q293 LMP1-TROYcd NF-kB luciferase reporter, 4 h;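 active = compounds whose plate-normalised and pattern-corrected inhibition of the luciferase reporter signal at the single screening dose is 50% or more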
LMP1 NFkB inh – Epstein-Barr LMP1 NF-kappaB reporter inhibition. LMP1-induced NF-kappaB luciferase reporter cells, luminescence. inhibition, % at 12.5 µM. hit rate 0.69% among 350,000. AID 504558; in the data active = inhibition above about 41%;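 note: 0% = neutral control wells and 100% = reference inhibitor control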
HSP90 inh – HSP90 refolding inhibition in rabbit reticulocyte lysate. inhibition, % at 5.6 µM. AID 1789. hit rate 0.91% among 290,000. luciferase refolding luminescence, 3 h;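 active = inhibition above the screen-wide mean plus 3 SD, computed separately per campaign, cut at about 16% in these data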;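 note: 0% = DMSO wells and 100% = 60 µM geldanamycin wells; inhibitors lower the luminescence because luciferase stays unfolded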
TWEAK Fn14 block – inhibitors of TWEAK-Fn14 interaction signaling. hit rate 2% among 360,000. AID 1159606. TWEAK-stimulated Fn14 reporter cells, luciferase luminescence, 8 h. inhibition, % at 10 µM; in the data active = inhibition above about 50%
HSF-1 act – increases HSF-1 driven luciferase reporter signal; NIH3T3-HGL HSF-1 luciferase reporter, MG132, 8 h; 100% = twice DMSO control signal; activation, % at 9 µM; hit rate 1.7% among 300,000;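 active = mean replicate activation of at least 50% with a set share of replicates each reaching 50%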;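 note: 0% = median of the neutral control wells and 100% = twice that signal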
* = called active by the depositor.

What do the screens show for `Cc1cc(C)c(S(=O)(=O)N2CCN(C(=O)c3ccccc3OCc3c(C)noc3C)CC2)c(C)c1`?
TROY NFkB inh: -2; LMP1 NFkB inh: 46*; TWEAK Fn14 block: -4

Results for CNc1ncnc2c1ncn2[C@H]1CN(C2CCCC2)C[C@@H](CO)O1 ?
TROY NFkB inh: 3; TWEAK Fn14 block: -7

What do the screens show for `Cn1c(=O)n(C)c2cc([N+](=O)[O-])c(N3CCN(S(=O)(=O)c4ccc(C(C)(C)C)cc4)CC3)cc21`?
HSF1 inhib: -4; TROY NFkB inh: 36; LMP1 NFkB inh: 0; HSP90 inh: -2; TWEAK Fn14 block: 54*; HSF-1 act: -4

How did Cc1onc(-c2c(F)cccc2Cl)c1C(=O)OCC(=O)c1c[nH]c2ccccc12 do in these assays?
HSF1 inhib: -2; TROY NFkB inh: 28; LMP1 NFkB inh: 1; HSP90 inh: -4; TWEAK Fn14 block: 58*; HSF-1 act: -5

What do the screens show for `NC(=O)c1ccc(NC(=O)Nc2ccc3c(c2)OCO3)cc1`?
HSF1 inhib: 16; TROY NFkB inh: -33; LMP1 NFkB inh: -11; HSP90 inh: 2; TWEAK Fn14 block: 0; HSF-1 act: 58*

Results for COc1cc(C(=O)Nc2ccc3ccccc3c2)cc(OC)c1OC ?
HSF1 inhib: 20; HSP90 inh: -3; HSF-1 act: 35

Results for O=C1NC(Cc2ccccc2)c2nc3cc(Cl)ccc3c(=O)n2-c2ncccc21 (stereo not given) ?
TROY NFkB inh: 13; LMP1 NFkB inh: -5; TWEAK Fn14 block: 12

How did CCC(=O)Nc1ccc(S(=O)(=O)NC[C@H]2O[C@@H](n3cc(C)c(=O)[nH]c3=O)C[C@@H]2O)cc1 do in these assays?
TROY NFkB inh: 0; LMP1 NFkB inh: -12; TWEAK Fn14 block: 0

Results for CCCCCCOC(=O)Cc1c(C)nc(N)[nH]c1=O ?
HSF1 inhib: -1; TROY NFkB inh: -8; LMP1 NFkB inh: -3; HSP90 inh: -5; TWEAK Fn14 block: 56*; HSF-1 act: -9

What do the screens show for `O=C(CCC(=O)OCC(=O)c1ccc(C(F)(F)F)cc1)OCC(=O)c1ccc(C(F)(F)F)cc1`?
HSF1 inhib: -7; TROY NFkB inh: -10; HSP90 inh: 7; TWEAK Fn14 block: 14; HSF-1 act: -14

Results for COc1cccc(NC(=O)CSc2nc3c([nH]c4ccccc43)c(=O)n2C)c1 ?
HSF1 inhib: 41; TROY NFkB inh: -3; LMP1 NFkB inh: -53; HSP90 inh: 2; TWEAK Fn14 block: 4; HSF-1 act: 95*

How did Cn1c(C(=O)Nc2ccc3c(c2)OCCO3)cc2c(=O)n(C)c3ccccc3c21 do in these assays?
HSF1 inhib: -16; TROY NFkB inh: 22; LMP1 NFkB inh: -41; HSP90 inh: 3; TWEAK Fn14 block: 65*; HSF-1 act: -13

Results for COc1cccc(/C=N/Nc2ncnc3c2ncn3Cc2ccccc2)c1O ?
HSF1 inhib: -5; TROY NFkB inh: 7; LMP1 NFkB inh: 78*; HSP90 inh: -5; TWEAK Fn14 block: 10; HSF-1 act: -17

How did Fc1ccc(N/N=C/c2ccc(N3CCOCC3)cc2)c(F)c1 do in these assays?
HSF1 inhib: 1; TROY NFkB inh: 70*; LMP1 NFkB inh: -39; HSP90 inh: 9; TWEAK Fn14 block: 45; HSF-1 act: 15

How did O=C(c1cccnc1)N1CCC2CC1c1c(Cl)cccc12 (stereo not given) do in these assays?
TROY NFkB inh: -16; LMP1 NFkB inh: 2; TWEAK Fn14 block: 13

What do the screens show for `CCCc1nc2ccc(Cl)cn2c1Cc1ccccc1`?
TROY NFkB inh: -7; TWEAK Fn14 block: 10

Results for CC(=O)c1cccc(NC(=O)COC(=O)COc2c(Cl)cc(Cl)c3ccc(C)nc23)c1 ?
HSF1 inhib: -3; TROY NFkB inh: 28; LMP1 NFkB inh: 3; HSP90 inh: 2; TWEAK Fn14 block: 63*; HSF-1 act: -8

Results for COc1cccc(C#Cc2ccc3c(c2)O[C@H](CN(C)C)[C@@H](C)CN([C@@H](C)CO)S3(=O)=O)c1 ?
TROY NFkB inh: 10; LMP1 NFkB inh: 3; TWEAK Fn14 block: 3

What do the screens show for `CCc1ccc(-c2nc(CSCC(=O)N3CCN(c4ccccn4)CC3)c(C)o2)cc1`?
HSF1 inhib: -24; TROY NFkB inh: 62*; LMP1 NFkB inh: 4; HSP90 inh: 1; TWEAK Fn14 block: 81*; HSF-1 act: -34

Results for Cc1ccc(C2CC(C(F)(F)F)n3nc(C(=O)NCc4c(C)nn(C)c4C)c(Cl)c3N2)cc1 (stereo not given) ?
HSF1 inhib: -8; TROY NFkB inh: 58*; LMP1 NFkB inh: 35; HSP90 inh: 3; TWEAK Fn14 block: 34; HSF-1 act: -14

How did C/C(=N\OC(=O)NC(C)C)c1sc(-c2ccc(Cl)cc2)nc1C do in these assays?
HSF1 inhib: 27; TROY NFkB inh: -8; LMP1 NFkB inh: -28; HSP90 inh: -1; TWEAK Fn14 block: -11; HSF-1 act: inconclusive

How did C#CCOc1c(Cl)cc(/C=C2/C(=O)ON=C2C)cc1OCC do in these assays?
HSF1 inhib: 16; TROY NFkB inh: 8; LMP1 NFkB inh: -3; HSP90 inh: 2; TWEAK Fn14 block: 14; HSF-1 act: 52*

Results for CC(=O)NC(=S)Nc1sc2c(c1C#N)CCCCC2 ?
HSF1 inhib: -22; TROY NFkB inh: 59*; LMP1 NFkB inh: -8; HSP90 inh: 4; TWEAK Fn14 block: 67*; HSF-1 act: -29

What do the screens show for `CCOc1ccccc1/C=N/n1c(C2CCCCC2)n[nH]c1=S`?
HSF1 inhib: -6; TROY NFkB inh: 14; LMP1 NFkB inh: 0; HSP90 inh: 1; TWEAK Fn14 block: -17; HSF-1 act: -5

How did Cc1noc(C)c1S(=O)(=O)NC(=O)C1(C)CCN1C(=O)C1(c2ccc(Cl)cc2)CC1 (stereo not given) do in these assays?
TROY NFkB inh: 10; TWEAK Fn14 block: -3

How did Cc1ccc(C)c(N2CCN(S(=O)(=O)c3ccc4c(c3)CCN4C(=O)CCC(=O)O)CC2)c1 do in these assays?
HSF1 inhib: -8; TROY NFkB inh: 0; LMP1 NFkB inh: 86*; HSP90 inh: -1; TWEAK Fn14 block: -10; HSF-1 act: -1

How did COc1ccc(/C=C2\SC(=S)N(CCCC(=O)Nc3ccccn3)C2=O)cc1OC do in these assays?
HSF1 inhib: -2; TROY NFkB inh: 24; LMP1 NFkB inh: 1; HSP90 inh: 5; TWEAK Fn14 block: 52*; HSF-1 act: -12

How did COc1ccc(S(=O)(=O)NC(=O)C2(C)CCN2C(=O)COc2ccc(Cl)cc2)cc1OC (stereo not given) do in these assays?
TROY NFkB inh: 5; TWEAK Fn14 block: 5

How did N/C(=C\C(=O)c1cc(Cl)ccc1O)C(Cl)(Cl)Cl do in these assays?
HSF1 inhib: 128; TROY NFkB inh: 8; LMP1 NFkB inh: -6; HSP90 inh: 6; TWEAK Fn14 block: 67*; HSF-1 act: 209*

What do the screens show for `Cc1ccc(O)c(-c2cc(-c3ccccc3F)[nH]n2)c1`?
HSF1 inhib: 135; TROY NFkB inh: -96; LMP1 NFkB inh: -16; HSP90 inh: -5; TWEAK Fn14 block: -15; HSF-1 act: 157*

How did COc1cccc(-c2cc(NC=O)c3ncc(-c4cc(OC)c(OC)c(OC)c4)n3c2)c1 do in these assays?
TROY NFkB inh: 35; TWEAK Fn14 block: 42

How did Cc1cccc(C)c1-n1nnnc1C(c1ccnc2ccccc12)N1CCN(C(=O)OCc2ccccc2)CC1 (stereo not given) do in these assays?
TROY NFkB inh: 20; TWEAK Fn14 block: 15

What do the screens show for `CCc1ccc(C(=O)/C=C/c2ccc([N+](=O)[O-])o2)cc1`?
HSF1 inhib: 124; TROY NFkB inh: -10; LMP1 NFkB inh: -12; HSP90 inh: 2; TWEAK Fn14 block: 11; HSF-1 act: 155*
